Compound activity: PubChem BioAssay, several laboratories
Shown is part of a subset that was picked to be rich in hits.
BoNT A protease = BoNT A light chain protease inhibition. multiplex microsphere protease substrate cleavage, flow cytometry. inhibition, % at 10 µM. hit rate 0.17% among 360,000
Anthrax LF inh2 = blocks Bacillus anthracis lethal factor protease; P15917; multiplex microsphere protease cleavage assay, LF; inhibition, % at 10 µM; hit rate 0.12% among 360,000
BoNT F protease = blocks Botulinum neurotoxin F light chain protease; Multiplex microsphere protease cleavage assay, flow cytometry; AID 588497; hit rate 0.22% among 360,000; inhibition, % at 10 µM; in the data active means inhibition above about 35%, passing the limit was not always enough; inconclusive means no clear call, values can overlap the other calls
TcdB inh = TcdB glycohydrolase inhibition. hit rate 0.24% among 350,000. TcdB glycohydrolase enzymatic assay, plate reader. inhibition, % at 9.99 µM. P18177; in the data active means inhibition above about 10%
Bead autofluor = counter-screen for toxin protease inhibitors: compound fluorescence | AID 624483 | compound autofluorescence counterscreen, microsphere flow cytometry; hits give high values | fluorescence intensity (test concentration not listed) | hit rate 3.1% among 360,000; in the data active means fluorescence intensity above about 16000; inconclusive means no clear call, values can overlap the other calls
Each line names hits and unclear results; the compound was inactive in the other large screens. Unless noted, no stated cut-off is given here; in the data, active means inhibition above about 30%; inconclusive means no clear call, values can overlap the other calls; inactive means below that.

Cc1ccc(-n2c(COc3c(C)cccc3C)nnc2SCC(=O)Nc2nccs2)cc1	none (no result: TcdB inh)
Cc1nc2c(C(=O)NCc3ccccc3)c[nH]n2c(=O)c1Cl	Bead autofluor 20750 (no result: TcdB inh)
Cc1ccnc(NC(=O)c2ccc3c(c2)OCO3)c1	none
C[C@H](CO)N1C[C@H](C)[C@H](CN(C)S(C)(=O)=O)Oc2ccc(NC(=O)Nc3cccc4ccccc34)cc2CC1=O	none (no result: BoNT A protease, Anthrax LF inh2, BoNT F protease, Bead autofluor)
COc1ccc(-c2cc3ccccc3oc2=O)cc1NC(=O)c1ccc(Br)o1	none (no result: TcdB inh)
C[C@@H]1CCCCO[C@H](CN(C)C(=O)CCC(F)(F)F)[C@@H](C)CN([C@H](C)CO)C(=O)c2cc(NC(=O)NC3CCCCC3)ccc2O1	none (no result: BoNT A protease, Anthrax LF inh2, BoNT F protease, Bead autofluor)
CCN(CC)CCCN(Cc1cc2cc(OC)c(OC)cc2[nH]c1=O)C(=O)Nc1ccccc1	Bead autofluor 22160 (no result: TcdB inh)
Cc1cccc(-n2c(-c3csc(C(C)C)c3)n[nH]c2=S)c1	Bead autofluor 20031 (no result: TcdB inh)
COCC#Cc1ccc2c(c1)O[C@H](CN(C)S(=O)(=O)c1cccc(F)c1)[C@@H](C)CN([C@H](C)CO)S2(=O)=O	none (no result: BoNT A protease, Anthrax LF inh2, BoNT F protease, Bead autofluor)
CC(NC(=O)c1ccco1)c1cccc2ccccc12 (stereo unspecified)	Bead autofluor 22307 (no result: TcdB inh)
C[C@H]1CN([C@@H](C)CO)C(=O)c2cc(C#CCN(C)C)cnc2O[C@H]1CN(C)Cc1ccc(F)cc1	none (no result: BoNT A protease, Anthrax LF inh2, BoNT F protease, Bead autofluor)
Cc1cc(C)c(S(=O)(=O)NCCCn2ccnc2)c(C)c1	none (no result: TcdB inh)
O=C(C[C@H]1CC[C@H]2[C@@H](COC[C@H](O)CN2C(=O)Nc2cccc(F)c2)O1)NCCCN1CCOCC1	none (no result: BoNT A protease, Anthrax LF inh2, BoNT F protease, Bead autofluor)
CCOc1ccc(/C=N/n2cnnc2)cc1	BoNT A protease inconclusive, Bead autofluor 17072 (no result: TcdB inh)
CCOC(=O)c1sc(=S)n(-c2ccccc2Cl)c1SC	none
CCOC(=O)c1cc(CC)sc1NC(=O)c1cc([N+](=O)[O-])ccc1N1CCOCC1	none (no result: TcdB inh)
CCOc1cc(/C=C2\SC(=S)N(Nc3ccccc3)C2=O)ccc1O	BoNT A protease 39.0, Anthrax LF inh2 42.1 (no result: TcdB inh)
Cc1ccc(S(=O)(=O)N2C(=O)CCC2C(=O)N2CCCCC2)cc1 (stereo unspecified)	BoNT F protease inconclusive
COc1ccc(C#Cc2ccc3c(c2)[C@H]2[C@H](CCN2S(=O)(=O)c2cccc(OC)c2)[C@H](CO)N3C)cc1	none (no result: BoNT A protease, Anthrax LF inh2, BoNT F protease, Bead autofluor)
CS(=O)(=O)c1nc2ccccc2n1Cc1ccccc1	Bead autofluor 23807 (no result: TcdB inh)
Cc1ccc(NC(=O)CCC(=O)OCC(=O)c2ccc(Oc3ccc([N+](=O)[O-])cc3)cc2)cc1	none
CCOC(=O)c1cc(OC(=O)c2ccccc2OC)n(-c2ccccc2)n1	BoNT A protease inconclusive, Bead autofluor 20755
CCn1c(-c2cccnc2Cl)nc2ccccc21	Bead autofluor 23168 (no result: TcdB inh)
O=[N+]([O-])c1ccc(/C=N/n2cnc3ccccc32)s1	none
COC(=O)C[C@@H]1CC[C@@H]2[C@H](COc3ccc(NC(=O)c4ccccc4)cc3C(=O)N2C)O1	none (no result: BoNT A protease, Anthrax LF inh2, BoNT F protease, Bead autofluor)
CCOC(=O)N1CCC(NC(=O)CCc2c(C)nc3c(c(C)nn3C(C)(C)C)c2C)CC1	Bead autofluor 21418 (no result: TcdB inh)
O=C(NCc1ccc(F)cc1)C(c1cccs1)N(C(=O)c1csnn1)C1CC1 (stereo unspecified)	BoNT A protease inconclusive, Bead autofluor 16343 (no result: TcdB inh)
COc1ccc(NC(=O)N2[C@@H]3CNC[C@H]2C3c2ccc(-c3ccc(C)cc3)cc2)cc1 (stereo partly specified)	none (no result: BoNT A protease, Anthrax LF inh2, BoNT F protease, Bead autofluor)
O=C1c2ccccc2C(=O)C1Cc1cccc2ccccc12	Bead autofluor 21890
C/C(=N\Nc1cc(Cl)nc(C)n1)c1ccc(C)cc1	Bead autofluor 22065 (no result: TcdB inh)
CC(C)Cn1cc(C(=O)NCCCN2CCCC2=O)c2c3ccccc3n(C)c2c1=O	Bead autofluor 16933 (no result: TcdB inh)
Cc1onc(-c2ccccc2)c1C(=O)NCc1ccco1	none (no result: TcdB inh)
COc1ccc(Nc2nnc(-c3ccc(N4CCOCC4)c([N+](=O)[O-])c3)c3ccccc23)cc1	Bead autofluor 22975 (no result: TcdB inh)
O=C(Cc1cccs1)N1CCC2(CC1)OCCO2	Bead autofluor 20223 (no result: TcdB inh)
CCc1ccc(/C=N\n2cnnc2)cc1	Anthrax LF inh2 inconclusive, BoNT F protease 45.4
NS(=O)(=O)c1ccc(Nc2nc(-c3ccc(O)cc3)cs2)cc1	Bead autofluor 21481 (no result: TcdB inh)
C[C@H](CO)N1C[C@H](C)[C@@H](CN(C)S(=O)(=O)c2ccccc2)Oc2ccc(NC(=O)CCN3CCOCC3)cc2CC1=O	none (no result: BoNT A protease, Anthrax LF inh2, BoNT F protease, Bead autofluor)
O=C(C[C@@H]1C[C@H]2c3cc(NC(=O)Cc4ccncc4)ccc3O[C@H]2[C@@H](CO)O1)NCc1ccccn1	none (no result: BoNT A protease, Anthrax LF inh2, BoNT F protease, Bead autofluor)
CCOC(=O)N1CCC(NS(=O)(=O)c2ccc3c(c2)oc(=O)n3C)CC1	Bead autofluor 16773 (no result: TcdB inh)
Cc1ccc(S(=O)(=O)CC(CN2CCOCC2)N2CCOCC2)cc1 (stereo unspecified)	none
COc1ccc(/C(O)=C2\C(=O)C(=O)N(c3cc(C)on3)C2c2cccc(OC)c2OC)cc1C (stereo unspecified)	none (no result: TcdB inh)
C[C@H]1CN([C@@H](C)CO)C(=O)Cc2cc(NS(=O)(=O)c3ccccc3)ccc2O[C@H]1CN(C)Cc1ccncc1	none (no result: BoNT A protease, Anthrax LF inh2, BoNT F protease, Bead autofluor)
Cc1cccc2cc(-c3ccccc3)c(-c3ccccc3)c[n+]12	BoNT A protease 38
COc1ccc(CNC(=O)C[C@H]2C=C[C@@H](NC(=O)Nc3ccc4c(c3)OCO4)[C@H](CO)O2)cc1	none (no result: BoNT A protease, Anthrax LF inh2, BoNT F protease, Bead autofluor)
CCOC(=O)N1CCN(c2c(NCCN3CCN(Cc4ccccc4)CC3)c(=O)c2=O)CC1	none
COC(=O)C(C(=O)OC)C(CC(=O)c1ccc(Br)cc1)c1ccccc1 (stereo unspecified)	TcdB inh 14.1
O=c1ncn(-c2cccc(F)c2)c2ncccc12	BoNT A protease inconclusive, Bead autofluor 19821 (no result: TcdB inh)
CO[C@@H]1CN(C)C(=O)c2ccc(NC(=O)C3CC3)cc2OC[C@@H](C)N(Cc2ccccc2)C[C@H]1C	none (no result: BoNT A protease, Anthrax LF inh2, BoNT F protease, Bead autofluor)
C[C@@H]1CN([C@H](C)CO)C(=O)c2cc(N(C)C)ccc2O[C@H]1CN(C)C(=O)Nc1ccc2c(c1)OCO2	none (no result: BoNT A protease, Anthrax LF inh2, BoNT F protease, Bead autofluor)
COc1ccc(C(=O)NCC(=O)Nc2ccc(F)cc2)cc1OC	BoNT A protease inconclusive, Bead autofluor 16515
O=C(NNc1ccc([N+](=O)[O-])cc1)C12CC3CC(CC(C3)C1)C2	Bead autofluor 20243 (no result: TcdB inh)
O=C(c1cccs1)N(C(=O)c1cccs1)c1ccc(Br)cn1	Bead autofluor 22230 (no result: TcdB inh)
O=[N+]([O-])c1cccc(-c2cc3cccc[n+]3cc2-c2cccc([N+](=O)[O-])c2)c1	none (no result: TcdB inh)
CCOC(=O)N1CCN(C(=O)COc2ccc(Br)cc2Cl)CC1	BoNT A protease inconclusive, Bead autofluor 20543 (no result: TcdB inh)
CC(C(=O)NCC1(c2ccccc2)CCCC1)N1CCOCC1 (stereo unspecified)	Bead autofluor 23756 (no result: TcdB inh)
CCCC(=O)Nc1ccc2c(c1)OC[C@@H](C)N(C(=O)c1ccncc1)C[C@@H](C)[C@@H](OC)CN(C)C2=O	none (no result: BoNT A protease, Anthrax LF inh2, BoNT F protease, Bead autofluor)
CO[C@@H]1CN(C)C(=O)c2ccc(NC(=O)C3CC3)cc2OC[C@@H](C)N(CC2CCCC2)C[C@@H]1C	none (no result: BoNT A protease, Anthrax LF inh2, BoNT F protease, Bead autofluor)
Cn1cc(CCC(=O)N2CCC3(CC2)OCCO3)c2ccccc21	Bead autofluor 23713 (no result: TcdB inh)
COc1ccccc1N1CCN(C(=O)c2ccc(CS(=O)(=O)c3ccccc3OC)o2)CC1	Bead autofluor 16680 (no result: TcdB inh)
C=CCN1C(=O)C2(/C(=C(\O)c3ccc4c(c3)OCCO4)C(=O)C(=O)N2CCCOC)c2ccccc21 (stereo unspecified)	Bead autofluor 23166
O=C(CCC(=O)OCC(=O)c1ccc(Br)cc1)Nc1ccc(Br)c2cccnc12	Bead autofluor 18928 (no result: TcdB inh)
NC(=O)Nc1ccc(Nc2ccccc2)cc1	TcdB inh 15.0
O=C(/C=C/c1c(Cl)cccc1Cl)NCCc1ccccc1	Bead autofluor 20277 (no result: TcdB inh)
